According to PubChem BioAssay (NCATS):
Inconclusive results are not listed. A call without a number means that no potency is given here. A number with no mark means an inactive call. Calls of active or inactive are those of the source. The call rests on the fitted dose curve; in most records, active means well fitted inhibition curve with a large enough effect; inconclusive means small, poorly fitted or top-dose-only effect; inactive means flat fitted curve, though single readings scatter.

What follows are molecules tested against Calcium and integrin-binding protein 1 (Homo sapiens) (UniProt Q99828) (assay: Primary qHTS for Identification of Calcium Integrin Binding Protein 1 (CIB1) Competitor (AID 1508620;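 further: GST tagged CIB1 binding a fluorescein labelled alphaIIb integrin peptide tracer; top concentration of the series differs between compounds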)). Details: CIB1-GST / FITC-alphaIIb peptide fluorescence polarization; series mostly up to 114 µM.
Calcium and integrin-binding protein 1 (Homo sapiens), sequence (Q99828 whole entry, looked up): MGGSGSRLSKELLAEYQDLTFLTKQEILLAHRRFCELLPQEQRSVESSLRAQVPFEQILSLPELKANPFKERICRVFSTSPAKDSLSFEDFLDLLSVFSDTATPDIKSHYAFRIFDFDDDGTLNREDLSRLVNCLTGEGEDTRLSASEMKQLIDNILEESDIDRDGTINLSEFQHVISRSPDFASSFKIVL
How it was run: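 CIB1-GST (1 uM final) and compound incubated 15 min at room temperature before adding FITC-alphaIIb peptide tracer (100 nM final). Competition for binding read by fluorescence polarization (ex 480, em 540) after another 15 min at room temperature.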
`COc1ccc(C2(CNC(=O)c3ccc(NC(=O)c4ccco4)cc3)CCOCC2)cc1` was tested, and the Potency was “inactive”. For `C=C1C(=O)OC2/C=C(\COC(C)=O)CC/C=C(\C=O)CC(OC(=O)CC(C)C)C12` (stereo not given), the Potency was “inactive”. In the case of `O=C(Nc1ccn(Cc2ccc(O)cc2C(F)(F)F)n1)c1c(F)cccc1F`, the Potency is reported as “inactive”. `COC1=CC(=O)C=C(C)C12Oc1c(Cl)c(OC)cc(OC)c1C2=O` (stereo not given) was tested, and the Potency was “inactive”. In the case of `NC(=O)c1cccc2[nH]c(-c3ccc(C4CCCN4)cc3F)nc12` (stereo not given), the Potency is reported as “inactive”. `COC(=O)c1cc2c(C(F)(F)F)cc(-c3ccccc3)cc2n1O` was tested, and the Potency was “inactive”. With `CN1c2c(nc(N)[nH]c2=O)NC[C@@H]1CNc1ccc(C(=O)N[C@@H](CCC(=O)O)C(=O)O)cc1` the Potency was “inactive”. With `CC(C)c1cc(-c2ccc(F)c3ccccc23)nc(N)n1` the Potency was “inactive”. In the case of `CCCCCc1ccc(/C=C/C(=O)Nc2cc(Cl)ccc2C(=O)O)cc1`, the Potency is reported as “inactive”. For `COc1cc2nc(N3CCN(C(=O)COc4c(OC)cccc4C(C)C)CC3)nc(N)c2cc1OC`, the Potency was “inactive”. With `CC(=O)C=C=C1C(C)(C)CC(O)CC1(C)O[C@@H]1O[C@H](CO[C@H]2OC[C@](O)(CO)[C@H]2O)[C@@H](O)[C@H](O)[C@H]1O` (stereo not given in full) the Potency was “inactive”. With `CN1CCN(C2CCN(C(=O)Nc3cc(Oc4ccc(NC(=O)C5(C(=O)Nc6ccc(F)cc6)CC5)c(F)c4)ccn3)CC2)CC1` the Potency was “inactive”. In the case of `C/C=C(\C)C(=O)OC1C=C(C)CC(OC(=O)c2ccc(O)cc2)C2C1(C)CCC2(O)C(C)C` (stereo not given), the Potency is reported as “inactive”. With `CN(C)CCOC(C)(c1ccccc1)c1ccc(Cl)cc1` (stereo not given) the Potency was “inactive”. `C[C@@H]1O[C@@H](O[C@H]2[C@H](OC(=O)[C@]34CCC(C)(C)C[C@H]3C3=CCC5[C@@]6(C)C[C@H](O)[C@H](O[C@@H]7O[C@H](C(=O)O)[C@@H](O)[C@H](O)[C@H]7O)[C@@](C)(CO)C6[C@H](O)C[C@@]5(C)[C@]3(C)C[C@H]4O)O[C@@H](CO)[C@@H]2O)[C@H](O)[C@H](O)[C@H]1O[C@@H]1OC[C@@H](O)[C@H](O[C@H]2OC[C@](O)(CO)[C@H]2O)[C@H]1O` (stereo not given in full) showed an activity change, negative = inhibition of 1.16% [at 12.4 µM].
